High-throughput results deposited in PubChem by University of Kansas High Throughput Screening Laboratory.
Pf apPOL block: Pf-apPOL DNA polymerase inhibition | 210,000 compounds, 0.25% hits | Recombinant Pf-apPOL, molecular beacon fluorescence, 1.5 h | AID 1794808 | inhibition, % at 10 µM
mHTT CaM bind: disrupts binding of mutant huntingtin to calmodulin; P42858; AlphaScreen His-mHTT/GST-CaM binding, luminescence; inhibition, % at 15 µM; 190,000 compounds, 3.6% hits
Hits are given with their value; n = inactive; x = not tested or not shown; ! = not active in a repeat. Shown are actives, neighbours in structure and some others; about 3.6% of the full set was active somewhere. Rule as the data show it: active = inhibition above about 50%; inactive = the rest.

SMILES	Pf apPOL block	mHTT CaM bind
COCCN=C1Nc2ccccc2NC12CCCN(C(=O)Cc1c(F)cccc1Cl)C2 (centres undefined)	n	n
Cc1ccc(C)c(CN2C(=O)NC3(CCN(C(=O)Cc4ccccc4C)CC3)C2=O)c1	n	n
COc1cc(CN2CCN(Cc3cccc(OC)c3OC)CC2)c([N+](=O)[O-])cc1OC	n	n
O=[N+]([O-])c1ccc(O)c(C=Nc2ccc(Nc3ccccc3)cc2)c1	n	n
CCOc1ccccc1N1CCN(C(=O)c2ccccc2[N+](=O)[O-])CC1	n	n
O=C1NC(=O)/C(=C\c2ccc(-c3cc(C(=O)O)ccc3Cl)o2)N1	n	n
O=S(=O)(NCc1ccc(-c2ccc(F)cc2F)o1)c1ccccc1	n	x
COc1cccc(-c2noc(C3CCCN3C(=O)Nc3cccc(Cl)c3)n2)c1 (centres undefined)	n	n
CCn1c(C(=O)NCc2ccccc2F)cc2sc(C)cc21	n	n
O=C(Nc1ccc(Cl)cc1)/C(=C1\Nc2ccc([N+](=O)[O-])cc2N1)[N+](=O)[O-]	n	n
Cc1oc2ccn(Cc3ccccc3F)c(=O)c2c1C(=O)N1CCCC(C)C1 (centres undefined)	n	n
CC(C)COc1ccc2c(c1)c1c3n2CCNC3CCC1 (centres undefined)	x	n
Cc1ccc(C(=O)Nc2ccc(N(C)C)cc2)c(Cl)c1	n	n
O=C(Cc1ccccc1)NC(c1ccccc1Cl)c1ccc2cccnc2c1O (centres undefined)	n	100.0
COc1ccc(NC(=O)CN2C(=O)C(c3ccccc3)=NC23CCC(C)CC3)cc1Cl (centres undefined)	n	n
Oc1c(C(Nc2ccc(Cl)cc2)c2ccccn2)ccc2cccnc12 (centres undefined)	n	100.0
Oc1cccc2ccc(/C=C/c3cc4c(cc3Br)OCO4)nc12	n	72
COc1ccc(/C=C2/N=C(c3ccc(C)c([N+](=O)[O-])c3)OC2=O)c(OC)c1OC	n	n
C=CC[n+]1ccc2ccccc2c1	x	n
CCc1cccc(NC(=O)c2cc(CC)n3nccc3n2)c1	n	n
CC(C)NC(=O)c1cc(S(=O)(=O)N2CCCCCC2)ccc1Cl	n	n
CC1(C)Oc2ccccc2C2CC(c3cccs3)=NN21 (centres undefined)	n	n
COc1ccc(C2CC(c3cccs3)=NN2C(=O)CN(C)C(C)=O)cc1 (centres undefined)	n	n
FC(F)(F)c1ccc(CSc2c[nH]c3ccccc23)cc1	n	87
COc1ccccc1-c1nc(C2CCN(C(=O)c3cccc(Cl)c3)CC2)no1	n	63.2
SMILES	Pf apPOL block	mHTT CaM bind
COc1cccc(C(=O)Nc2nnc(C3CC3)s2)c1OC	n	n
Cc1ccc(NC(=O)Nc2nc(CC(=O)Nc3ccc(F)c(F)c3)cs2)cc1	n	n
O=S(=O)(NCc1cccc(F)c1)c1c[nH]c2ncccc12	n	n
COCCN=C1Nc2ccccc2NC12CCCN(C(=O)Cc1ccccc1F)C2 (centres undefined)	n	100
CCc1nc2c(NC(=O)c3cc(F)cc(F)c3)cccn2n1	n	n
Cn1cccc1C1CC(c2ccccc2Cl)=NN1C(=O)CN1CCCCC1 (centres undefined)	n	94
CSc1ccccc1CN1CCC(CNC(=O)C(=O)NCc2cccs2)CC1	n	n
CC(C)CCNC(=O)Nc1ccc(N2CCCC(C(=O)NC3CCCCC3)C2)nc1 (centres undefined)	n	n
Cc1ccc(-c2csc(=Nc3ccccc3)n2CCCO)cc1	n	53
O=C(Cn1ccc2ccccc21)N1CC(c2nc(-c3cccc(Cl)c3)no2)C1	n	60
O=C1OC(c2ccc(I)cc2)=N/C1=C\c1ccc(Br)cc1	n	n
CN(c1cc2c(c3c1ccn3C)C1CCC2C1)C1CCCCC1 (centres undefined)	n	70
Cc1ccc(C)c(NC(=O)Cc2nc(-c3ccccn3)n[nH]2)c1	n	99
CCCCN(CC)S(=O)(=O)c1ccc(C(=O)Nc2nnc(C)o2)cc1	n	n
CC1(C)C(C=C(Cl)Cl)C1C(=O)Nc1cccc(C(=O)O)c1 (centres undefined)	n	n
OC(COCC12CC3CC(CC(C3)C1)C2)CN1CCN(c2cccc(Cl)c2)CC1 (centres undefined)	n	99
O=C(c1cc(-c2ccco2)[nH]n1)N1CCC(COCc2ccccc2)CC1	n	59
Cc1ccc(-n2cc(-c3ccc4c(c3)OCO4)[nH]c2=O)cc1Cl	n	86
COc1cccc(CNc2ccc(F)c(Cl)c2)c1OC	n	n
COc1ccc(CCNC(=O)CCC(=O)N2CC3CCCN3c3ccccc32)cc1OC (centres undefined)	n	n
COC(=O)c1ccccc1NC(=O)N1CCC2(CC1)Nc1cc(F)ccc1-n1cccc12	n	n
Oc1ccc(O)c2c1C1c3ccccc3C2c2ccccc21	n	n
CC1Oc2ccccc2N(Cc2nc(-c3cccc(Br)c3)no2)C1=O (centres undefined)	n	n
COc1ccc(NC(=O)CN2CCN(C3c4ccccc4-c4ccccc43)CC2)cc1	n	55
c1ccc(C2C3=C(CCCC3)Nc3nc4ccccc4n32)cc1 (centres undefined)	n	100
SMILES	Pf apPOL block	mHTT CaM bind
Cc1cc2c(cc1C)N[C@]1(C[C@H]3CCCC(=O)N4CC[C@@H](C1)[C@@H]34)C(=Nc1ccccc1C)N2	n	n
Cc1ncnc2c1CCC(=O)N2CC1CCCO1 (centres undefined)	n	n
CC[C@@H]1C(c2cccc(Cl)c2)=NN(c2ccccc2)[C@H]1C(=O)N1CCOC1=O	n	n
Cc1ccc2nc(/C(C#N)=C/c3cc([N+](=O)[O-])ccc3O)[nH]c2c1	n	n
OC(CN1CCN(c2ccc(Cl)cc2)CC1)c1ccc2c(c1)CCN2 (centres undefined)	n	n
CCCCC(=O)NC(c1ccccc1OC)c1cc(Cl)c2cccnc2c1O (centres undefined)	n	n
CCN(CC)CCNC(=O)COc1ccc(OC)cc1	n	n
O=C1C2CCCCC2C(=O)N1CNc1ccccc1 (centres undefined)	n	n
COc1ccc(-c2nc3ccc(C)cn3c2NC(=O)C2CCCC2)cc1	n	51
CCCN(CCC)S(=O)(=O)c1ccc(C(=O)Nc2nc(-c3ccccn3)cs2)cc1	n	88.0
Cc1ccccc1-c1cc2c(c3c1ccn3C)C1CCC2C1 (centres undefined)	n	n
CC(=O)NC(=Nc1nc(C)cc(C)n1)Nc1ccccc1Cl	n	n
COCCN=C1Nc2ccccc2NC12CCCN(C(=O)Nc1ccc(F)cc1F)C2 (centres undefined)	n	100
CC(=O)Nc1ccc(N=Cc2ccccc2F)cc1	n	n
CCN(Cc1ccccc1)S(=O)(=O)c1ccc(F)c(C(=O)Nc2cc(C)ccc2OC)c1	n	n
COc1cccc(C(=O)N2CCC(c3noc(N)c3C)CC2)c1	n	n
O=C(O)C1(c2ccc([N+](=O)[O-])cc2)CCCC1	n	94
CC(CC1OCC(CN2CCCCC2)O1)CC(C)(C)C (centres undefined)	n	n
Cc1ccccc1N=C1Nc2ccc(Cl)cc2N[C@]12C[C@H]1CCCC(=O)N3CC[C@@H](C2)[C@@H]13	n	n
CCOc1ccc2c(c1)-c1c(ssc1=S)C(C)(C)N2	x	51
